# Source: PubChem BioAssay (National Center for Advancing Translational Sciences (NCATS))
# Tb PGK inh: blocks T. brucei phosphoglycerate kinase. 380,000 tested, 0.043% active. P07378. PGK/GAPDH coupled, Kinase-Glo luminescence, 60 min. Potency, µM (top dose mostly 57.5 µM), without a hit: top-dose activity change, negative = inhibition, hits mostly inhibitors; note: % is set by controls: 0 for no effect and ±100 for the full control effect; nearly all actives have a fitted effect of over 60% in size
# Target sequence (P07378 whole entry, looked up): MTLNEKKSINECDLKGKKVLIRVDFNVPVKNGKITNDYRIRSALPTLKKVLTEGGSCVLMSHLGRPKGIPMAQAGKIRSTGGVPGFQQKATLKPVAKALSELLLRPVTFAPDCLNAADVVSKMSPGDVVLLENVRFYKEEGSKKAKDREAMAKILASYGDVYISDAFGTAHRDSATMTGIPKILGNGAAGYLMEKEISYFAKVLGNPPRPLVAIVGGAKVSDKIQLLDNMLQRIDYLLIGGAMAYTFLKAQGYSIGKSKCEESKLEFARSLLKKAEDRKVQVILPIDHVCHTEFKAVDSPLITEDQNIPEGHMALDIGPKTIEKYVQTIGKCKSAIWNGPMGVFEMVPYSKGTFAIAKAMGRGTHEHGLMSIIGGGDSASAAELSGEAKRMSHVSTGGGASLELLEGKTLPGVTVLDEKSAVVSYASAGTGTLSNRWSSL
#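 Recombinant glycosomal PGK reaction used 1,3-bisphosphoglycerate generated in-well by GAPDH (100nM final) in 100mM TEA pH 7.6, 5mM MgCl2, 0.01% Tween-20. After 60 minutes at room temperature, ATP was read by Kinase-Glo Plus luminescence end-point.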
# GLP1R cytotox: cytotoxicity in counter-screen for GLP-1R inverse agonists; 410,000 tested, 0.13% active; Potency, µM (top dose mostly 38.3 µM), without a hit: top-dose activity change, negative = inhibition, most hits filed as inhibitors; AID 624418; HEK293 cAMP-luciferase reporter cells, luminescence, 24 h;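 note: loss of luciferase light is scored as toxicity; % is set by controls: 0 for no effect and ±100 for the full control effect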
#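 To flag toxic compounds, the library was rerun on cells for 24 hr at 37 deg C and 5% CO2. Viability-linked luminescence was captured 12 min after adding luciferase detection reagent.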
# GLP1R inv ag: GLP-1 receptor (human) inverse agonism. P43220. HEK293 GLP-1R CRE-luciferase, luminescence, 24 h; GLP-1R form is constitutively active. Potency, µM (doses to about 38.3 µM), for inactives: at the highest dose activity change, negative = inhibition, most hits filed as inhibitors. 410,000 tested, 1.6% active; note: % is set by controls: 0 for no effect and ±100 for the full control effect; nearly all actives have a fitted effect of over 55% in size
#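 Stable HEK293 clone (constitutively active GLP-1R + cAMP-response luciferase); 200 cells/uL plated, 12 h pre-culture, compound 24 hr, 37 deg C/5% CO2; detection reagent 12 min RT; luminescence.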
# GLP1R ag: GLP-1 receptor (human) agonism. P43220. HEK293 GLP-1R CRE-luciferase, luminescence, 4-6 h; cells express a hypersensitive GLP-1R form. Potency, µM (doses to about 45.6 µM), inactives show at the highest dose activation, usual class: activators. 380,000 tested, 0.007% active; note: % of control where 0% means no effect
# Tb PFK inh: T. brucei PFK enzyme inhibition | 330,000 tested, 0.17% active | T. brucei PFK, ADP-Glo luminescence | AID 485367 | Potency, µM (series often up to 57.5 µM), without a hit: at the highest dose activity, negative = inhibition, hits mostly inhibitors | O15648;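 note: 0% = uninhibited 1x PFK enzyme wells and -100% = no-enzyme wells; nearly all actives have a fitted effect of over 60% in size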
#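 Compounds were pin-transferred as a titration series up to 57 uM into substrate buffer (0.5 mM F6P, 0.1 mM ATP, pH 8.0), then 1.25 nM PFK was added and reactions ran 45 min before ADP-Glo detection.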
# Pin1 inhibitor: inhibitors of human Pin1; Q13526; 390,000 tested, 0.009% active; Potency, µM (series often up to 115 µM), without a hit: at the highest dose activity, negative = inhibition, usual class: inhibitors; Pin1 FP peptide displacement, HiFluor488, 10 min; AID 504891; active = well fitted inhibition curve with a large enough effect in the polarisation, with a control signal flat, not every such curve was filed as active; inconclusive = small, poorly fitted or top-dose-only effect, or effect the other way, or a change in a side signal; inactive = no such curve, though single readings can be large or run the other way; the % refers to the polarisation; note: % is set by controls: 0 for no effect and ±100 for the full control effect
# Target sequence (Q13526 whole entry, looked up): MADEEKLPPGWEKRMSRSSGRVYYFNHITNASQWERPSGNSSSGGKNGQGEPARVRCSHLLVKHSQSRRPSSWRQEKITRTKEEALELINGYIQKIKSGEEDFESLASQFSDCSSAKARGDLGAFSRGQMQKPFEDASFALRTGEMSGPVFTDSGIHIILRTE
# * = called active by the depositor; i = inactive; ? = inconclusive; . = not tested or not shown. Shown are actives, neighbours in structure and some others; about 1.8% of the full set was active somewhere. Unless noted, calls come from the whole dose curve; as a rule, active = well fitted curve in the direction sought with a large enough effect; inconclusive = small, poorly fitted or top-dose-only effect, or another doubt; inactive = no such curve, though single readings can be large; an effect the other way counts as inactive or inconclusive. Potency is the fitted concentration of half-maximal effect.
SMILES,Tb PGK inh,GLP1R cytotox,GLP1R inv ag,GLP1R ag,Tb PFK inh,Pin1 inhibitor
COc1cc(NC(=O)CCN2CCN(C/C=C/c3ccccc3)CC2)cc(OC)c1,-4%,-19%,10µM*,14%,-1%,2%
O=C(N/N=C/c1ccc(O)cc1)c1ccc(COc2cc(Cl)ccc2Cl)o1,4%,-28%,1.4µM*,-4%,-1%,31%
N#CN1CCC(NC(=O)c2cccc(F)c2)CC1,.,.,.,.,.,-4%
CCC(COC)NCc1cn(-c2ccc(OC)cc2)nc1-c1cccc(F)c1 (stereo not given),-4%,?,4.5µM*,4%,1%,-7%
Cc1ccc(C(=O)O/N=C(\N)c2ccccn2)cc1,25µM*,?,2.5µM*,-6%,?,-4%
C=CCc1cc(C=O)cc(OCC)c1OCc1ccc(Cl)cc1,4%,-6%,?,-4%,-3%,0%
O=C(CSc1nc2ccccc2nc1Cc1ccc(Cl)cc1)N1CCN(c2ccccc2)CC1,8%,3%,11%,.,.,-1%
COc1ccc(NC(=O)CCc2nc3cccnc3n2-c2ccccc2)c(OC)c1,-2%,3%,5%,.,.,-7%
COCCn1c(SCC(=O)Nc2ccc(F)c(Cl)c2)nc2c(oc3ccccc32)c1=O,-6%,-11%,-7%,.,.,23%
Cc1ccc(C(=O)NC2(C(F)(F)F)NC(=O)N(c3ccc(Cl)cc3)C2=O)cc1 (stereo not given),-3%,-10%,5.6µM*,-4%,0%,2%
COc1cccc2c1Oc1ncccc1N(C(=O)CCC(=O)NCCC(C)C)C2,-2%,0%,13%,.,.,-5%
Cc1noc(-c2ccc(NCc3ccccc3)c([N+](=O)[O-])c2)n1,-6%,-7%,11%,.,.,3%
CN(CCOc1ccc(Cl)cc1)CC(=O)Nc1ccc(OC(F)F)cc1,i,-4%,?,-3%,-14%,9%
Cc1ccc(Cc2c(-c3cccc(Cl)c3)nc3cc(C)c(Br)c(C)n23)cc1,.,6%,3.2µM*,1%,.,.
CCOc1c(Cl)cc(C(=O)Nc2ccccc2-c2ccccc2)cc1Cl,-9%,38%,8.9µM*,-6%,-5%,0%
CC(C)Cn1c(=O)c2ccccc2c2ccccc2c1=O,-11%,-7%,-6%,8%,-13%,10%
O=C(C1CCCCC1)N(Cc1cccnc1)c1nc2ccc(Cl)cc2s1,2%,22%,-6%,.,.,?
C=C(C)COc1ccc(-c2n[nH]c(C)c2Oc2ccccc2OC)c(O)c1,8%,-8%,7.9µM*,-17%,-6%,2%
COc1ccc(N=N/C(=C\O)C(=O)c2cccs2)cc1,-3%,-20%,?,12%,-3%,11%
CC(O)CN(C)CC/C=C1/c2ccccc2CSc2ccccc21 (stereo not given),4%,0%,?,-2%,2%,-1%
O=C(ONC1=NCCCCC1)c1cccc([N+](=O)[O-])c1,-9%,11µM*,?,14%,1%,-2%
CCOCCCn1c(=N)c(C(=O)NC2CCCCC2)cc2c(=O)n3ccccc3nc21,-4%,92%,16%,0%,.,21%
COc1ccc2c(-c3ccccc3)cc(N3CCOCC3)nc2c1,-4%,17%,10µM*,10%,-17%,?
CONC(=O)C[C@@H](C#N)NC(=O)[C@@H]1CCCN1C(=O)[C@@H](NC(=O)c1ccc(N)c(Cl)c1)C(C)(C)C,.,.,.,.,.,-6%
CSc1ccccc1NC(=O)c1noc2c1CCC2,?,-18%,-14%,0%,17µM*,?
SMILES,Tb PGK inh,GLP1R cytotox,GLP1R inv ag,GLP1R ag,Tb PFK inh,Pin1 inhibitor
COc1ccc(/C=N/Nc2cc(C)nc(-n3nc(C)cc3C)n2)c(OC)c1,-1%,?,1.3µM*,-7%,-6%,4%
CN1CCN(c2cccc(Nc3nn4c(=O)c5ccc(F)cc5nc4s3)c2)CC1,.,.,.,.,.,10%
C/C(CC(=O)Nc1cc(Cl)ccc1Cl)=N\NC(N)=S,1%,-27%,?,2%,3%,?
CCOc1cc(CNCCCN2CCOCC2)cc(Br)c1OCc1ccccc1Cl,-6%,?,4.5µM*,5%,1%,1%
COc1cc(SC)ccc1C(=O)Nc1ccc(OCC(=O)N2CCOCC2)cc1,-3%,9%,-23%,5%,1%,4%
COc1ccc(C2N(Cc3ccccc3)C(=O)c3ccccc3N2C)cc1COc1ccc(NC(C)=O)cc1 (stereo not given),.,.,.,.,.,24%
Cc1cc(N2CCCCC2)nc2ccc(NC(=O)c3ccc(Br)o3)cc12,0%,?,2.8µM*,-7%,2%,35%
COc1ccc2ccccc2c1CN1CCN(C(=O)c2ccco2)CC1,i,?,?,7%,0%,-10%
COc1cc(C=NNc2ccccc2)ccc1OC(=O)c1ccccc1,i,-26%,1µM*,-6%,.,.
Cc1cc(-n2c(C)cc(C(=O)CCl)c2C)no1,i,?,10µM*,-4%,1%,-4%
Cc1cc(Br)ccc1NC(=O)c1cc2c(s1)-c1ccccc1SC2,.,-7%,10µM*,.,.,14%
COc1ccc2c(c1)nc(N)n2Cc1ccccc1,3%,-9%,-18%,0%,-7%,-5%
COc1ccc(Cl)cc1-c1cc(C(=O)NCc2cccc(Cl)c2)[nH]n1,.,-19%,3.2µM*,1%,.,.
CCOc1ccc(NS(=O)(=O)c2cccc(C(=O)N3CCN(C/C=C/c4ccccc4)CC3)c2)cc1,-6%,-29%,10µM*,-11%,.,3%
CC1CC(C)CN(S(=O)(=O)c2ccc(C(=O)NCc3ccc4c(c3)OCO4)cc2)C1 (stereo not given),-2%,22%,10µM*,5%,6%,?
Cc1cc(C)c2[nH]c(O)c(N=NC(=S)NCC3CCCO3)c2c1 (stereo not given),-4%,8.9µM*,?,11%,5%,0%
O=C(N/N=C/c1ccc[nH]1)c1ccccc1OCc1ccc(F)cc1,-12%,1%,12%,19%,-6%,-1%
CC(Oc1cccc(Cl)c1)C(=O)Nc1ccccc1N1CCCCC1 (stereo not given),-6%,0%,?,6%,-13%,-3%
COc1ccc(N(CC(=O)Nc2cc(Cl)ccc2OC)S(=O)(=O)c2c(C)noc2C)cc1,2%,-26%,4.5µM*,10%,-3%,9%
